The values below come from ChEMBL document CHEMBL1157539, “Thousands of chemical starting points for antimalarial lead identification” (Nature, 2010).

Holding throughout (type): functional
Assay [1] relates to Plasmodium falciparum. The assay can be described thus: GSK_TCMDC: Inhibition of Plasmodium falciparum 3D7 in whole red blood cells, using parasite LDH activity as an index of growth. Test compounds present at 2uM.
For assay [2], the system named is Plasmodium falciparum. In words: GSK_TCMDC: Inhibition of Plasmodium falciparum Dd2 in whole red blood cells, using parasite LDH activity as an index of growth. Test compounds present at 2uM.
Assay [3] concerns HepG2. The assay can be described thus: GSK_TCMDC: Percent inhibition of human HepG2 cell line. Test compounds present at 10uM.

A word on the Inhibition: it is the share of the control response that was lost under treatment. High values mean a strong effect, low ones a weak effect. Turning to `Cl.O=C(Nc1ccnc2ccccc12)NC1CCN(Cc2ccccc2)CC1`, the Inhibition is 96% in assay [1], 43% in assay [2] and 18% in assay [3].
Regarding `Clc1cc(Cl)cc(Nc2ccnc(Nc3cc(Cl)cc(Cl)c3)n2)c1`, the results for the Inhibition in assay [1], in assay [2] and in assay [3] were 99%, 73% and 11%, respectively.
Taken in the same sequence, the figures for `COc1ccc2c(=O)c(I)c(C)[nH]c2c1` were 96%, 96% and 27%.
With `Cl.Oc1ccc2[nH]c(-c3cccs3)nc2c1CN1CCC(O)(c2ccccc2)CC1`, the Inhibition in assay [1] is 93%; in assay [2], 69%; in assay [3], 10%.
As for `COc1ccc(CNC(=O)Nc2cc3cc(-c4ccc(CN5CCCC5)cc4)ccc3n3c(C)nnc23)cc1`, the Inhibition in assay [1], in assay [2] and in assay [3] was 100% throughout.
As to `CCC1CN2CCc3c([nH]c4ccccc34)[C@@H]2C[C@@H]1CC1NCCc2cc(OC)c(OC)cc21.Cl` (some centres undefined), the Inhibition was determined as 100% in assay [1], 67% in assay [2] and 33% in assay [3].
On to `O=C(c1cc(C(=O)Nc2ccccc2)c(=O)n(-c2ccccc2)c1)c1cc(Cl)ccc1O`, for which the Inhibition in assay [1] was found to be 100%; in assay [2], 95%; in assay [3], 9%.
`O=CO.O=S1(=O)NCc2ccc(Nc3nccc(Nc4ccc5c(cnn5Cc5ccccc5)c4)n3)cc21`: the results for the Inhibition in assay [1], in assay [2] and in assay [3] were 94%, 33% and 0%, respectively.
Taken in the same sequence, the figures for `Cc1cc(N[C@@H](Cc2ccccc2)C(=O)NC2CCCC2)nc(NCc2ccccc2C)n1.O=C(O)C(F)(F)F` were 91%, 20% and 2%.
`O=C(NCCCCN1CCC(c2ccc3c(c2OCC(O)c2ccc(Cl)cc2)CCCC3)CC1)c1ccc(-c2ccc(C(F)(F)F)cc2)cc1` (centres undefined): the Inhibition in assay [1] was found to be 89%; in assay [2], 67%; in assay [3] it was 100%.
Taken in the same sequence, the figures for `COc1cccc(C=Cc2nc(=O)c3ccccc3o2)c1OC` were 97%, 97% and 0%.
The matching figures for `O=C(Cn1c(SCc2cccc(F)c2F)cc(=O)c2ccccc21)N(CCn1ccnc1)Cc1ccc(-c2ccc(C(F)(F)F)cc2)cc1`: 100%, 94% and 20%.
Regarding `Cc1cnc(N2CCN(CC3CCN(C)CC3)CC2)nc1Oc1ccc(-n2ccnc2)cc1.O=C(O)C(F)(F)F`, the Inhibition in assay [1] is given as 99%; in assay [2], 66%; in assay [3] it was 9%.
For `COc1ccc2c(=O)c3ccc(OC)cc3[nH]c2c1`, the Inhibition is 93% in assay [1], 75% in assay [2] and 12% in assay [3].
Taken in the same sequence, the figures for `CCCOc1ccccc1-c1nc2[nH]c3c(c2c(=O)[nH]1)CCN(C)C3` were 87%, 70% and 8%.
The matching figures for `COc1ccc2ncc(F)c(CCN3C4CCC3CC(NCc3ccc5c(c3)OCCO5)C4)c2n1.Cl` (centres undefined): 100%, 35% and 27%.
For `COCCn1c(C)cc(C(=O)CN2C(=O)NC(C)(c3ccc(C(C)(C)C)cc3)C2=O)c1C` (centres undefined), the Inhibition stood at 97% in assay [1], 96% in assay [2] and 7% in assay [3].
The matching figures for `N#Cc1ccc(Sc2nnc(-c3ccccc3Cl)n2CC2CCCCC2)cc1[N+](=O)[O-]`: 85%, 34% and 30%.
Consider `COc1cc(Cc2cnc(N)nc2N)cc(OCCCCCC(=O)O)c1OC.Cl`, for which the Inhibition in assay [1] is on record as 95%; in assay [2] it was 2%; in assay [3] it was 0%.
Turning to `CN(C)CC(O)COc1ccc(Nc2ncc([N+](=O)[O-])c(Nc3ccccc3O)n2)cc1.O=C(O)C(F)(F)F` (centres undefined), the Inhibition in assay [1] came out at 100%; in assay [2], 20%; in assay [3] it was 47%.
With `COc1ccc2nc(C)cc(Nc3ccc(Cl)c(Cl)c3)c2c1`, the Inhibition in assay [1] is 100%; in assay [2], 99%; in assay [3], 30%.
Take `Cc1cc(C(=O)CN2C(=O)NC3(CCCc4ccccc43)C2=O)c(C)n1Cc1ccco1` (centres undefined): the values for the Inhibition in assay [1], in assay [2] and in assay [3] were 90%, 0% and 11%, respectively.
The matching figures for `CC1CCCN(S(=O)(=O)c2ccc(NC(=O)c3cc(-c4ccccc4O)n[nH]3)cc2)C1` (centres undefined): 93%, 49% and 12%.
For `CC(=O)Nc1ccc2[nH]cc(C3CCN(CCC4CCN(C(=O)/C=C/c5ccc(Cl)c(Cl)c5)CC4)CC3)c2c1`, the Inhibition in assay [1] is on record as 95%; in assay [2] it was 7%; in assay [3], 13%.
Taken in the same sequence, the figures for `CN(CCN)Cc1cccc(-c2cccc(-c3nc4cc(C(F)(F)F)ccc4[nH]3)c2)c1.O=C(O)C(F)(F)F` were 99%, 98% and 22%.
Take `COc1ccc2nccc([C@@H](O)CN3CCC(NC(=O)c4ccc(CN5CCN(c6cccc(C)c6)CC5C)cc4)CC3)c2c1` (some centres undefined): the values for the Inhibition in assay [1], in assay [2] and in assay [3] were 97%, 86% and 50%, respectively.
As for `CCc1c(C)nc(-n2nc(C)cc2NC(=O)CC(c2ccccc2)c2ccccc2)[nH]c1=O`, the Inhibition in assay [1] is on record as 97%; in assay [2], 98%; in assay [3] it was 41%.
In the case of `Cc1ccccc1C(=O)Nc1cccc(-c2nc3ncccn3c2C)c1`, the Inhibition in assay [1] turned out to be 94%; in assay [2], 94%; in assay [3], 0%.
